According to PubChem BioAssay AID504521 (NMMLSC, 2011):
The list shows a part of the results. Unmarked numbers belong to inactive results.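 How the source made its calls: active means compounds whose bead fluorescence drops by more than 37 kMESF across the dose range, marking them as dye quenchers; inactive means the rest.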

Test: quenching of fluorescent RNA aptamer on beads, dose response, artefact control for GRK2 RNA aptamer inhibitor project, biochemical, cherry pick 1, bead-based flow cytometry (AID 504521)
Conditions: hits give high values

Question: For `COc1ccc(N2C(=O)/C(=C/c3ccco3)C(=O)NC2=S)cc1`, which fluorescence change (kMESF span) is on record?
Answer: 12 kMESF
